Source: PubChem BioAssay
CYP2C19 inh – blocks human cytochrome P450 2C19 | CYP2C19 Supersomes, luciferin-H EGE luminescence, 30 min | 96,000 compounds, 21% hits | AID 778 | inhibition, % at 5 µM;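 active = CYP2C19 inhibition above a set limit at 5 µM in the primary screen, cut at about 50% in these data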;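 note: plate controls were negative control wells for no effect and 2.5 mM tranylcypromine positive control for full effect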
CYP2C9 inhib – human CYP2C9 inhibition; P11712; CYP2C9 Supersomes, luciferin-H conversion, luminescence; inhibition, % at 5 µM; 96,000 compounds, 20% hits;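 active = blocking of liver enzyme CYP2C9 beyond about 50% at 5 µM, limit read from the data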
Target sequence (P11712 whole entry, looked up): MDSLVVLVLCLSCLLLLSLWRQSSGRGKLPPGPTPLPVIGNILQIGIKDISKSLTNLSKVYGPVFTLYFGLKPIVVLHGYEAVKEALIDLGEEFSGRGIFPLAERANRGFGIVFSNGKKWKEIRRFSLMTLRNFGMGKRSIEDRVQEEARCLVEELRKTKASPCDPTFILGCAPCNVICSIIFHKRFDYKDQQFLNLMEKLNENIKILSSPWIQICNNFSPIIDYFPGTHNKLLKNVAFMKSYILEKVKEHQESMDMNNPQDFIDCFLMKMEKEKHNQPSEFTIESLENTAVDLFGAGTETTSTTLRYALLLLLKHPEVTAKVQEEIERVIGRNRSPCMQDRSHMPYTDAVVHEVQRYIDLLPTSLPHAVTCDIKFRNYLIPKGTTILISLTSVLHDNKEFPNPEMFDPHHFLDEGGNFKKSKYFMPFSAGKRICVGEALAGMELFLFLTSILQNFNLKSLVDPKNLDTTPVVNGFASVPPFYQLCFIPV
MRP-1 activ – MRP-1 activation. 140,000 compounds, 0.61% hits. H69AR cells + doxorubicin, viability rescue, CellTiter-Glo. AID 799. viability increase, % at 10 µM;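 active = viability gain under doxorubicin at or above a set limit, the compound median plus 3 SD, cut at about 4.7% in these data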;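 note: MRP-1 overexpressing cells given doxorubicin 25 µM after compound pretreatment; 18-22 h compound pretreatment then 72 h with doxorubicin before readout; 0% = doxorubicin-only wells and 100% = vehicle-treated cells without doxorubicin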
MRP resist rev – MRP-mediated drug resistance reversal; 85,000 compounds, 0.04% hits; H69AR cells + 2 uM doxorubicin, CellTiter-Glo, 72 h; differential viability (reversal), % at 10 µM;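 active = viability drop by adding the cancer drug above about 55%, with treated viability meeting a 40% cutoff, limit read from the data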;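 note: viability without doxorubicin minus viability with 2 µM doxorubicin for each compound; larger differential means the compound sensitizes cells more to doxorubicin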
CYP2C19 act – cytochrome P450 2C19 (human) activation. P33261. recombinant CYP2C19, luciferin-H EGE luminescence; hits give high values; 0 = fully inhibited enzyme, 1 = untreated enzyme. activation factor at 5 µM. 96,000 tested, under 10 active. AID 1025;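 active = activation factor of at least 2 at 5 µM in the primary screen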;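 note: 0 = wells with 2.5 mM tranylcypromine and 1 = vehicle-only wells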
CYP2C9 act – increases human cytochrome P450 2C9 activity; recombinant CYP2C9, luciferin-H conversion, luminescence; hits give high values; factor 1 = untreated enzyme, 0 = blocked; activation factor at 5 µM; 96,000 compounds, 1.4% hits; AID 1024;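 active = activation factor of 2 or more for CYP2C9 at a 5 µM dose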;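 note: 0 = sulfaphenazole-blocked wells and 1 = vehicle-only wells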
The depositor's hits bear a star; . = no result given. A selection: hits, their analogues and other compounds. The true share with any hit is near 21%.

SMILES	CYP2C19 inh	CYP2C9 inhib	MRP-1 activ	MRP resist rev	CYP2C19 act	CYP2C9 act
O=C1CC(N2CCN(c3ccc(F)cc3)CC2)C(=O)N1Cc1cccs1 (stereo not given)	30	33	0	15	0.7	0.7
Cc1cc(C)c(NC(=O)c2sc3nc4c(cc3c2N)C(=O)CC(C)(C)C4)c(C)c1	.	.	5.4*	.	.	.
CC1CCN(c2ccc(NC(=O)c3cccnc3)cc2)CC1	35	72*	-5	-4	0.6	0.3
O=C(NCCSCc1ccco1)Nc1ccc(Cl)cc1	38	36	-1	12	0.6	0.6
CCOC(=O)c1c(-c2ccccc2)csc1NC(=O)CSc1nnnn1C	45	80*	-2	-4	0.6	0.2
CCn1ncc(Cl)c1C(=O)Nc1ccncc1	96*	93*	-1	-2	0	0.1
CCn1c(=N)n(CC(=O)C23CC4CC(CC(C4)C2)C3)c2ccccc21	9	0	-2	-9	0.9	1
Cc1ccc(NC(=O)NC2CCN(S(=O)(=O)c3ccc(F)cc3)CC2)cc1	.	.	-1	2	.	.
Cc1ccc(NC(=S)Nc2ccc(Br)cc2)cc1	89*	16	-4	.	0.1	0.8
CCOC(=O)C1Cc2c([nH]c3ccccc23)CN1 (stereo not given)	56*	3	1	3	0.4	1
COCCn1nnnc1CN1C2CCCC1CC(NC(C)=O)C2 (stereo not given)	-8	6	-1	3	1.1	0.9
C=CCn1c(CSc2nc3ccccc3s2)nnc1SCC(=O)OCC	77*	42	-2	-4	0.2	0.6
CC(C)C(c1nnnn1Cc1ccccc1)N(Cc1ccco1)Cc1cccs1 (stereo not given)	96*	89*	-4	-15	0	0.1
CCc1ccc(OCC(=O)NC(=S)Nc2ccc(C(C)=O)cc2)c(Br)c1	12	30	0	.	0.9	0.7
CCCCOC(=O)C1=C(C)Nc2ncnn2C1c1cccc(OC)c1 (stereo not given)	68*	51*	-3	.	0.3	0.5
COc1ccc2cc(-c3csc(-c4cccnc4)n3)ccc2c1	75*	2	-2	.	0.2	1
Cc1cc(C)c(NS(=O)(=O)c2ccc(Cl)c(C(=O)O)c2)c(C)c1	1	61*	1	3	1	0.4
O=C1C(=O)N(CCCN2CCOCC2)C(c2ccccn2)/C1=C(\O)c1ccc2c(c1)OCCO2 (stereo not given)	.	.	.	-4	.	.
CS(=O)(=O)c1ccc2nc(NC3(C(F)(F)F)N=C4SCCN4C3=O)sc2c1 (stereo not given)	6	92*	1	-6	0.9	0.1
COc1cc(C(=O)NCc2cccc3ccccc23)cc(Cl)c1OC	62*	-30	-1	.	0.4	1.3
CCCn1c(SCC(=O)Nc2nnc(CC)s2)nnc1-c1ccco1	10	46	0	-14	0.9	0.5
Cc1nc(NCc2ccco2)c2c(C)c(C)sc2n1	77*	82*	-2	-8	0.2	0.2
CCOC(=O)CC(NC(=O)C1c2ccccc2Oc2ccccc21)c1ccccc1Cl (stereo not given)	.	.	-3	.	.	.
COc1cc(C(=O)Nc2ccc(N(C)C)cc2)cc(OC)c1OC	70*	27	-2	-21	0.3	0.7
COc1ccccc1OCCn1cc(/C=C(\C#N)C(=O)NCc2cccs2)c2ccccc21	.	.	-2	.	.	.
SMILES	CYP2C19 inh	CYP2C9 inhib	MRP-1 activ	MRP resist rev	CYP2C19 act	CYP2C9 act
Cc1nnc(NC(=O)C2COc3ccccc3O2)s1 (stereo not given)	45	86*	2	6	0.5	0.1
Cc1ccc(C2C(C(=O)c3sc(-c4ccccc4)nc3C)=C(O)C(=O)N2CCN(C)C)o1 (stereo not given)	.	.	.	3	.	.
Cc1cc(C)cc(Oc2nc(-c3ccccc3)cc(C)c2S(C)(=O)=O)c1	52*	89*	-2	0	0.5	0.1
O/N=C1\CCCc2ccc(Cl)cc21	.	.	1	.	.	.
Cn1nnnc1SCCNCc1cccnc1	18	29	-1	-5	0.8	0.7
Cc1nc(SCC(=O)c2cccc([N+](=O)[O-])c2)n[nH]1	39	4	0	.	0.6	1
C#CCn1cnc2c(cnn2-c2ccc(C)c(C)c2)c1=O	64*	27	-1	.	0.4	0.7
COc1cccc(-c2cc(C(=O)N3CCN(c4ncccn4)CC3)c3ccccc3n2)c1	73*	96*	-5	-11	0.3	0
CN(C)c1ccc(C(=O)c2ccccc2)cc1	88*	-9	-1	21	0.1	1.1
COc1ccc(C(C)(C)C)cc1NC(=O)c1cc(S(=O)(=O)N(C)C)ccc1N1CCCC1	.	.	-3	.	.	.
COc1ccccc1NC(=O)CN(C)S(=O)(=O)c1ccc2c(c1)CCC(=O)N2	30	1	-2	10	0.7	1
CN1C(=O)c2cccc(NC(=O)CCc3ccccc3)c2C1=O	70*	62*	0	11	0.3	0.4
COc1ccc(N2C(S)=C(C#N)C(=O)NC2c2ccco2)cc1 (stereo not given)	.	.	16*	.	.	.
CCCN1Cc2cccc(C(=O)Nc3ccc(CN4CCCC4)cc3)c2C1=O	.	.	-2	-4	.	.
O=C(NCc1ccccc1)NC(=O)c1ccncc1	95*	82*	-2	-14	0	0.2
COc1ccccc1NC(=S)N1CCN(C/C=C/c2ccccc2)CC1	.	.	0	.	.	.
CC1CN(C(=O)CSc2nc(-c3ccccc3)cs2)CC(C)O1 (stereo not given)	93*	8	-2	11	0.1	0.9
CCOC(=O)Nc1sc2nc(C)cc(C)c2c1-n1cccc1	45	66*	-5	.	0.5	0.3
NC(=O)C1CCN(C(=O)c2cc3ccccn3n2)CC1	-14	-13	0	7	1.1	1.1
Cc1ccc2c(CSc3nnc4ccccn34)cc(=O)oc2c1C	.	.	-1	.	.	.
CC1CCN(C(=O)CCNS(=O)(=O)c2ccccc2)CC1	54*	13	0	-30	0.5	0.9
CC1CCCC(NC(=O)CCn2c(=O)oc3ccccc32)C1C (stereo not given)	43	-101	-1	-1	0.6	2*
COc1ccc(NC(=O)CSc2nnc(Cc3ccccc3)o2)c(OC)c1	71*	26	0	3	0.3	0.7
Cc1nn(C(C)c2n[nH]c(=S)n2-c2cccc(Cl)c2)c(C)c1[N+](=O)[O-] (stereo not given)	.	.	-1	-5	.	.
Cc1ccc(CSCCNC(=O)CSc2ccccc2)cc1	.	.	-2	.	.	.
Cc1cc(Cl)c(S(=O)(=O)N2CCCCCC2)cc1OCC(N)=O	12	-87	-3	10	0.9	1.9
CCOc1cccc(C(=O)Nc2ccccc2OC(F)F)c1	56*	33	1	15	0.4	0.7
CN=C1S/C(=C\c2ccc(N3CCOCC3)cc2C)C(=O)N1C	.	.	-2	.	.	.
CCCOc1ccc(N2C(=O)CC(SC(=NCC)Nc3cccc(F)c3)C2=O)cc1 (stereo not given)	.	.	-7	5	.	.
